From PubChem BioAssay AID488922 (Johns Hopkins Ion Channel Center, 2010) come the findings set out here.

About 3,800 (1.2%) of roughly 310,000 compounds were called active. The sample holds actives, similar compounds and a random draw of the others, so the mix is not that of the screen.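 The calls were made as follows: active = ratio B-score over 3 SD below the library mean, with starting fluorescence within 5 SD of its mean; inactive = the rest, inconclusive results apart.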

The target in this assay is Potassium channel subfamily K member 9 (Homo sapiens) (UniProt Q9NPC2). In words: KCNK9 potassium channel inhibitors, primary screen, HEK293 cells, thallium flux (AID 488922).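 As to B-score: negative B-score means less thallium flux so channel inhibition.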 The settings on record: HEK293 KCNK9, FluxOR thallium flux fluorescence, at 10 µM; active compounds read low.
Sequence of Potassium channel subfamily K member 9 (Homo sapiens) (Q9NPC2 whole entry, looked up): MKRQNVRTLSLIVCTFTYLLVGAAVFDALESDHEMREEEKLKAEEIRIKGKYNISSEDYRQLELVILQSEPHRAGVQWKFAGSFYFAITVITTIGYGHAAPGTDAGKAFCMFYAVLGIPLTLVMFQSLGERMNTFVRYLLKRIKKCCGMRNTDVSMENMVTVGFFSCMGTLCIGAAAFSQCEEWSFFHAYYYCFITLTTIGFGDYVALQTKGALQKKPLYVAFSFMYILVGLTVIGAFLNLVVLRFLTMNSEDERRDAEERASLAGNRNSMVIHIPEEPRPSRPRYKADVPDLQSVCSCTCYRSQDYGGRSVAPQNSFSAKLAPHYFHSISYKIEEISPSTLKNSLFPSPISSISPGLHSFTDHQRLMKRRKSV
In the case of `CCOc1ccc(/C=N/NC(=O)CSc2ccccn2)cc1O`, the B-score result was “inactive”.

For the compound `COc1ccccc1NC(=O)CSc1nc2sc3c(c2c(=O)n1-c1ccccc1)CCN(C)C3`, the B-score result is “inactive”.

In the case of `COc1ccc(S(=O)(=O)NCCc2c[nH]c3ccccc23)cc1OC`, the B-score result was “inactive”.

With `CCOC(=O)C1=C(c2ccccc2)O/C(=C(/C(=O)OC)C(F)(F)F)S1`, the B-score entry is “inactive”.

With `CC1CCN(C(=O)c2ccc(CSc3ccc(Cl)cc3)cc2)CC1`, the B-score was -8.16 (active).

As for `COc1ccc2c3c(c(=O)oc2c1OCC(=O)C(C)(C)C)CCCC3`, the B-score result is “inactive”.

Regarding `Cc1cc(C)n(-c2ccc(NC(=O)C3CCCCN3C(=O)c3cccs3)cc2)n1` (stereo unspecified), the B-score result was “inactive”.

For `CCOCCCNc1nc(-c2ccccc2)nc2ccccc12`, the B-score entry was “inactive”.

As for `O=C(CN1C(=O)S/C(=C\c2ccccc2F)C1=O)NCCCn1ccnc1`, the B-score entry is “inactive”.

As for `Cc1c(NS(=O)(=O)c2ccc(NC3CCCC3)c([N+](=O)[O-])c2)c(=O)n(-c2ccccc2)n1C`, the B-score result is “inactive”.

Regarding `Cc1ccc(S(=O)(=O)N2CCC(C(=O)NCCC3=CCCCC3)CC2)cc1C`, the B-score entry was “inactive”.

Consider `Clc1ccc(-c2ncc3ccccn23)c(Cl)c1`, for which the B-score entry was “inactive”.

Regarding `COc1ccc(C2NC(=O)N(C)C(C)=C2[N+](=O)[O-])cc1` (stereo unspecified), the B-score result is “inactive”.

`CC(C)CC(CO)N1CCN(C(=O)c2ccc(Cl)cc2Cl)CCC1=O` (stereo unspecified): the B-score entry is “inactive”.

Regarding `COc1ccccc1NC(=O)CSc1nc2sc(C)c(C)c2c(=O)n1Cc1ccco1`, the B-score is -9.54 (active).

`COCCNC(=O)Cn1cc(C(=O)c2cccs2)c2ccccc21`: the B-score result was “inactive”.

With `COc1ccc(N2CCN(C3CCCCC3NS(=O)(=O)c3ccccc3)CC2)cc1` (stereo unspecified), the B-score result is “inactive”.

`COc1ccc(Nc2ncnc3sc(C)cc23)cc1`: the B-score entry is “inactive”.

For the compound `Cc1cc(Oc2ccc(Cl)cc2)nc(SCC(=O)c2ccccc2)n1`, the B-score was -11.2 (active).

With `Cc1cc(C)cc(OCC(=O)O/N=C(\N)Cc2ccc([N+](=O)[O-])cc2)c1`, the B-score entry was “inactive”.

Regarding `CCN(CC)CCn1cnc2c1c(=O)n(CCOC(=O)c1cc(OC)c(OC)c(OC)c1)c(=O)n2C`, the B-score entry is “inactive”.

As to `O=C(Nc1nonc1-c1ccc(Cl)cc1)c1ccco1`, the B-score entry is “inactive”.

On to `O=C(NCc1ccco1)c1nc(-c2ccccc2)n(-c2ccccc2)n1`, for which the B-score result was “inactive”.

In the case of `COC(=O)c1cc(NC(=O)CC2C(=O)NCCN2C(=O)c2ccc(F)cc2)cc(C(=O)OC)c1` (stereo unspecified), the B-score entry is “inactive”.

With `Cc1cc(=O)[nH]c(N/N=C/c2c(C)nn(-c3ccccc3Cl)c2Cl)n1`, the B-score was -6.92 (active).

For `CCC(C)n1c(-c2cc(OC)c(OC)c(OC)c2)nc2nc3ccccc3nc21` (stereo unspecified), the B-score is -15.1 (active).

Consider `COc1cc(C(O)c2nc3ccccc3n2C)cc(OC)c1OC` (stereo unspecified), for which the B-score result is “inactive”.

As for `CCOC(=O)c1[nH]c(C)c(C(=O)OCC(=O)N2c3ccccc3CC2C)c1C` (stereo unspecified), the B-score result was “inactive”.

With `CN(c1ccccc1)S(=O)(=O)c1cccc(C(=O)NNC(=O)c2ccncc2)c1`, the B-score result was “inactive”.

On to `CN(C(=O)CSc1nc(C2CC2)nc2ccccc12)c1nc(-c2ccccc2)cs1`, for which the B-score entry is “inactive”.

With `CC1=C(C(=O)OCc2ccccc2)C(c2ccco2)n2ncnc2N1` (stereo unspecified), the B-score result was “inactive”.

Turning to `COc1ccc(COC(=O)NC(C(=O)O)c2ccccc2)cc1` (stereo unspecified), the B-score result was “inactive”.

On to `CN(C)N=Nc1ccc2nc[nH]c2c1`, for which the B-score entry is “inactive”.

For the compound `CC(C)CNC(=O)C(=O)NCC(c1ccc2c(c1)OCO2)N1CCOCC1` (stereo unspecified), the B-score result was “inactive”.

For `O=C(c1cccc([N+](=O)[O-])c1)N1CCN(Cc2ccccc2)CC1`, the B-score result was “inactive”.

As to `Cc1nn(Cc2ccccc2Cl)c(C)c1NC(=O)Cn1nc([N+](=O)[O-])c(Cl)c1C`, the B-score entry is “inactive”.

`CC(OC(=O)c1ccc(NS(=O)(=O)c2ccc3[nH]c(=O)[nH]c3c2)cc1)C(=O)Nc1cccc(Cl)c1Cl` (stereo unspecified): the B-score entry was “inactive”.

Regarding `Cc1cccc2cc(CN(Cc3ccc4c(c3)OCO4)Cc3nnnn3C3CCCC3)c(=O)[nH]c12`, the B-score entry was “inactive”.

For the compound `NC(=O)c1sc2nc3c(c(-c4ccccc4)c2c1N)CCC3`, the B-score result is “inactive”.

On to `COc1cccc(N2CC(NC(=O)c3ccc4ccccc4c3)CC2=O)c1` (stereo unspecified), for which the B-score entry is “inactive”.

Take `Cc1ccc(CCNC(=O)C2CCN(S(=O)(=O)N3CCCC3)CC2)cc1`: the B-score result is “inactive”.

Turning to `COC(=O)Nc1ncc(CN2CCCCC2)s1`, the B-score result was “inactive”.

Take `COc1ccc2nc(Nc3nc(-c4cc5ccccc5oc4=O)cs3)sc2c1`: the B-score is -6.66 (active).

`O=C(CNC1CCCCC1)NCC1(c2ccccc2)CCCC1`: the B-score is -7.46 (active).

With `CC(/C=N/NC(=O)c1cc(-c2ccc3ccccc3c2)n[nH]1)=C\c1ccco1`, the B-score is -6.63 (active).

Turning to `COc1ccc(C(=O)NC2(C(F)(F)F)NC(=O)N(CCCc3ccccc3)C2=O)c(OC)c1OC` (stereo unspecified), the B-score entry is “inactive”.

For the compound `CC(C)(C)SCCSC1=CC(=O)CC(c2ccccc2)C1` (stereo unspecified), the B-score entry was “inactive”.

With `Cc1ccc(CN(Cc2cccnc2)C(=S)Nc2cccc(Cl)c2C)cc1`, the B-score was -6.65 (active).

With `CCC1CCC/C1=N\NC(=O)c1ccc(Cl)cc1` (stereo unspecified), the B-score result is “inactive”.

Take `COc1cc(OC)cc(-c2cc3nc(C4CCN(C(=O)OC(C)(C)C)CC4)cc(=O)n3[nH]2)c1`: the B-score entry was “inactive”.

For the compound `COCCCn1c(SCC(=O)Nc2oc(C)c3c(C)n[nH]c(=O)c23)nc2sc3c(c2c1=O)CCC3`, the B-score entry was “inactive”.

Regarding `CCC(c1nnnn1Cc1ccco1)N(Cc1cc2cc(OC)ccc2[nH]c1=O)C1CCCCC1` (stereo unspecified), the B-score result is “inactive”.

For the compound `O=C(Cc1ccc(S(=O)(=O)N2CCCC2)s1)NC1CCCCCC1`, the B-score result is “inactive”.

For the compound `O=C(NNS(=O)(=O)c1ccc(F)cc1)c1ccc([N+](=O)[O-])cc1Cl`, the B-score entry was “inactive”.

As to `CCc1ccccc1NC(=O)CCOc1ccccc1`, the B-score entry was “inactive”.

As to `O=C(NC(=S)Nc1ccc(Cl)cc1Cl)C1CC1`, the B-score result was “inactive”.

As to `O=C(CN1CCCCCC1)Nc1ccc(S(=O)(=O)N2CCCCC2)cc1`, the B-score result was “inactive”.

Regarding `CCNC(=O)CSc1nc(-c2ccccc2)cs1`, the B-score result is “inactive”.

As for `COc1cccc(NC(=O)c2ccc(Cn3cc([N+](=O)[O-])cn3)o2)c1`, the B-score result is “inactive”.

Consider `CCC1C(=O)NCCN1C(=O)c1ccc2nc(Cc3ccc(OC)cc3)oc2c1` (stereo unspecified), for which the B-score entry was “inactive”.

With `COc1ccc(/C=C2\CCCC3C2=NN(C(=O)c2scnc2C)C3c2ccc(OC)cc2)cc1` (stereo unspecified), the B-score result is “inactive”.

In the case of `CCC(C)c1ccc(NC(=S)N2CCCC2)cc1` (stereo unspecified), the B-score result was “inactive”.

Regarding `CCCC(C(=O)n1nc(C)cc1C)C(NS(=O)(=O)c1ccc(C)cc1)c1ccccc1` (stereo unspecified), the B-score entry was “inactive”.

Regarding `Cc1ccc(C)c(OCCC(=O)OCC(=O)c2ccc3c(c2)NC(=O)CO3)c1`, the B-score result was “inactive”.

With `O=C(NNc1ccccc1Cl)C(O)(c1cccc(C(F)(F)F)c1)c1cccc(C(F)(F)F)c1`, the B-score was -8.19 (active).

For the compound `COc1ccc(C)cc1NC(=O)Nc1ccccc1SC`, the B-score entry was “inactive”.

With `CC1(c2cccc([N+](=O)[O-])c2)CC(C)(C)N(C(=O)c2ccccc2)c2ccccc21` (stereo unspecified), the B-score was -7.5 (active).

For `COc1ccc(C(=O)NN2C(=O)C3C(c4ccccc4)C=CC(c4ccccc4)C3C2=O)cc1` (stereo unspecified), the B-score was -8.93 (active).

With `Cc1cccc(C(=O)NCc2nnc(SC(C)C(=O)Nc3nnc(C)s3)n2C)c1` (stereo unspecified), the B-score entry was “inactive”.

With `CCN(/N=C/c1ccc(N(C)C)cc1)c1nc2ccccc2[nH]1`, the B-score entry was “inactive”.

`CCOc1ncccc1C(=O)NCCc1ccc(OC)cc1`: the B-score result was “inactive”.

For the compound `CCC1(C)Cc2c(sc3nc(SC)[nH]c(=O)c23)CO1` (stereo unspecified), the B-score result was “inactive”.

In the case of `CC(C)CN(C(=O)COC(=O)c1ccc2ccccc2c1)c1c(N)n(Cc2ccccc2)c(=O)[nH]c1=O`, the B-score entry was “inactive”.

`CN(C)S(=O)(=O)N1CCC(Oc2cccc(C(=O)NCCCC3CCCC3)c2)CC1`: the B-score was -14.3 (active).

For the compound `COc1ccc(-c2csc(-c3cccs3)n2)cc1OC`, the B-score result is “inactive”.

As to `CCN(CC)CC1(O)CCN(C(=O)c2ccc(Cl)c(Cl)c2)CC1`, the B-score entry is “inactive”.

Regarding `COc1ccccc1-c1n[nH]c2c1[C@H](C)CC[C@H]2C(C)C`, the B-score is -6.66 (active).

Consider `O=C(c1ccccc1Cl)N(Cc1ccccc1F)N1C(=O)CCCC1=O`, for which the B-score result is “inactive”.

For `Cc1c(C(=O)Nc2ccccn2)oc2ccc(Br)cc12`, the B-score is -9.33 (active).

In the case of `CCCCn1c(N)c(N(CC(C)C)C(=O)c2cccc(S(=O)(=O)N3CCN(C(C)=O)CC3)c2)c(=O)[nH]c1=O`, the B-score result is “inactive”.

As to `CN(Cc1c(F)cccc1Cl)C(=O)CNC(=O)c1ccc2c(c1)OCO2`, the B-score entry is “inactive”.

Consider `CCCCC(C(=O)NC(C)(C)C)N(Cc1ccccc1)C(=O)c1snc(C(N)=O)c1N` (stereo unspecified), for which the B-score entry is “inactive”.

As to `Cc1ccc(C2NC(C(=O)O)CS2)cc1` (stereo unspecified), the B-score result is “inactive”.

On to `CN(C(=O)CCN1C(=O)/C(=C/c2ccccc2F)SC1=S)C1CCS(=O)(=O)C1` (stereo unspecified), for which the B-score result was “inactive”.

For the compound `Cc1ccc(C2=NN(C)c3nc4ccccc4n3C2)cc1`, the B-score is -8.17 (active).

For `COc1cccc(CNCCc2c[nH]c3ccccc23)c1OCc1ccccc1F`, the B-score is -8.25 (active).

As for `O=C(Nc1ccccc1N1CCN(c2ccccc2)CC1)c1cccc(F)c1`, the B-score entry was “inactive”.

As to `O=C(c1ccc(Cn2cc([N+](=O)[O-])cn2)o1)N1CCCC1`, the B-score result was “inactive”.

On to `Cc1nn(-c2ccccc2)c(Cl)c1/C=N/NC(=O)c1nn(C)cc1[N+](=O)[O-]`, for which the B-score result was “inactive”.

Take `O=C(Nc1ccccc1)c1ccco1`: the B-score entry was “inactive”.

As for `CC1CCC2(CC1)NC(=O)N(CC(=O)c1cccn1C)C2=O` (stereo unspecified), the B-score result is “inactive”.

As to `Cc1ccc(S(=O)(=O)N2CCN(CC(=O)N/N=C/c3ccc(Br)s3)CC2)cc1`, the B-score entry was “inactive”.

For `CS(=O)(=O)N(CC(=O)Nc1ccc(Cl)c(Cl)c1)C1CCCCC1`, the B-score was -7.01 (active).

Take `O=C(CN1C(=O)/C(=C/c2ccccc2F)Sc2ccccc21)NCc1cccnc1`: the B-score entry was “inactive”.

Consider `O=C(c1cc(Cl)cc(Cl)c1)N1CCC(=O)N(C(COCc2ccccc2)Cc2ccccc2)CC1` (stereo unspecified), for which the B-score entry is “inactive”.

`COc1cc(C(=O)NCC(=O)N2CC=C(c3ccccc3)CC2)cc(OC)c1OC`: the B-score result was “inactive”.

On to `O=C(Nc1cc(Cl)cc(Cl)c1)C(NCCCO)c1ccccc1` (stereo unspecified), for which the B-score is -8.3 (active).

Consider `Cc1c(C(=O)NCC2CCCO2)sc2nc(-c3ccccc3)cn12` (stereo unspecified), for which the B-score result was “inactive”.

Regarding `Cc1nonc1NC(=O)c1oc2ccccc2c1C`, the B-score entry is “inactive”.

As for `c1ccc(CCn2nnnc2CN2CCN(C3CCCC3)CC2)cc1`, the B-score result is “inactive”.

Turning to `Clc1ccc(COn2c(-c3ccc(Cl)cc3Cl)nc3ncccc32)cc1`, the B-score was -10.6 (active).
